The values that follow come from PubChem BioAssay (EPA / NIEHS).

The source made the active and inactive calls. Rule for the calls: active = hit-call score of the fitted dose curve at least 0.9, where 1 is the maximum; inactive = score below 0.9.

This experiment can be described thus: BSK_SAg_SRB: Viability Assessment in the BioMAP Diversity Plus: SAg Assay (AID 2283096).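 Note: cells read one day after compound addition; hits may be either gain or loss of signal compared with DMSO.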 As to conditions: primary human HUVEC with PBMC. In outline:
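This overt-cytotoxicity endpoint quantifies protein in human endothelial/PBMC co-cultures at 24 h using SRB absorbance (560 nm) after trichloroacetic acid fixation. Values reflect signal change from the DMSO negative control, fitted bidirectionally.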
With `O=C(O)c1cn(C2CC2)c2cc(N3CCNCC3)c(F)cc2c1=O`, the outcome was inactive.

For the molecule `C=C(C)C(=O)O[C@H]1C[C@@H]2CC[C@@]1(C)C2(C)C`, the AC50 was 30.9 µM (active).

Regarding `CCCCCCCCCCCCCCCCCC(=O)OCC(CC)CCCC` (centres undefined), the outcome was inactive.

Regarding `CC(C)(COC(=O)c1ccccc1)COC(=O)c1ccccc1`, the outcome was inactive.

With `O=C(O)C[C@H](O)C[C@H](O)/C=C/c1c(C2CC2)nc2ccccc2c1-c1ccc(F)cc1`, the AC50 was 0.104 µM (active).

Take `CCc1c(C)cc(N)c(CC)c1N`: the outcome was inactive.

On to `CC(=O)OCCC(C)CC(C)(C)C` (centres undefined), for which the result was inactive.

Turning to `O=C(O)c1cn(-c2ccc(F)cc2)c2cc(N3CCNCC3)c(F)cc2c1=O`, the result was inactive.

Regarding `CCn1c2ccccc2c2cc(N)ccc21`, the outcome was inactive.

As for `O=C1OC2(c3cc(Br)c(O)c(Br)c3Oc3c2cc(Br)c(O)c3Br)c2c(Cl)c(Cl)c(Cl)c(Cl)c21`, the AC50 is 18.2 µM (active).

In the case of `OC1OC[C@@H](O)[C@H](O)[C@H]1O` (some centres undefined), the result was inactive.

As for `BrC1CCC(Br)C(Br)CCC(Br)C(Br)CCC1Br` (centres undefined), the AC50 was 4.67 µM (active).

As for `Nc1cc([N+](=O)[O-])ccc1Cl`, the result was inactive.

With `CC(=O)O[C@]1(C(C)=O)CC[C@H]2[C@@H]3C[C@H](C)C4=CC(=O)CC[C@]4(C)[C@H]3CC[C@@]21C`, the outcome was inactive.

Turning to `CCCCC(CC)COC(=O)/C=C\C(=O)OCC(CC)CCCC` (centres undefined), the outcome was inactive.

Regarding `CCCCCCCCCC=O`, the outcome was inactive.

For `CC1COc2ccccc2N1C(=O)C(Cl)Cl` (centres undefined), the AC50 was 10.3 µM (active).

For the molecule `O=P(c1ccccc1)(c1ccccc1)c1ccccc1`, the result was inactive.

`OC[C@H]1O[C@H](O[C@]2(CCl)O[C@H](CCl)[C@@H](O)[C@@H]2O)[C@H](O)[C@@H](O)[C@H]1Cl`: the result was inactive.

A word on the AC50: it is the concentration giving half of the maximal activity seen.
